Compound activity (PubChem BioAssay)
Giardia FBPA inh: Giardia lamblia aldolase inhibition. Potency, µM (highest dose often 59.6 µM), hits mostly inhibitors. 290,000 tested, 0.71% active. AID 2451. purified Giardia FBPA. A8B2U2; note: nearly all actives have a fitted effect of over 55% in size
Target sequence (A8B2U2 whole entry, looked up): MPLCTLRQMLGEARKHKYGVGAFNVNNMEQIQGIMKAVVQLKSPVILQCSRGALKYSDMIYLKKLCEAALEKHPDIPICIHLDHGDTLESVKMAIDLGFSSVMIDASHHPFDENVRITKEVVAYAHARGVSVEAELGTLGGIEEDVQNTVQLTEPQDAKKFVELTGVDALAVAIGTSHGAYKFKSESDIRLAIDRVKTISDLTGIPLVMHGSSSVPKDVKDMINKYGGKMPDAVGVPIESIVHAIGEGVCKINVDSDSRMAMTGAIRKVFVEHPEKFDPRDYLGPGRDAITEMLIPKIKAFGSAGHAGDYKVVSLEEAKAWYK
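Giardia FBPA (40 nM reagent) was preincubated 10 min at RT with compound (up to 57.5 uM final), then substrate plus GAPDH/TPI/NAD/arsenate coupling system with diaphorase/resazurin was added; resorufin fluorescence (525/598 nm) was read after 20 min.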
Pf growth 48h: inhibits P. falciparum growth in the first generation, 48 h. P. falciparum luciferase growth in erythrocytes, 48 h. Potency, µM (top dose mostly 28.7 µM), most hits filed as inhibitors. 310,000 tested, 5.9% active. AID 504832
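In quantitative HTS format, infected erythrocytes bearing luciferase-reporter parasites were treated for a single generation at 37 C. Luminescence after adding detection reagent served as the growth measure.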
HCMV antiviral: human cytomegalovirus inhibition; HFF cells, HCMV-luciferase reporter, 72 h; stronger effect = lower value; 410,000 tested, 4.5% active; activity change, negative = inhibition, % at 57.5 µM; in the data active = activity change below about -60%; inconclusive = no clear call, values can overlap the other calls; inactive = above about -39%
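Compounds were evaluated in HFFs infected with an HCMV luciferase reporter virus (MOI 1 PFU/cell). Luciferase in lysates collected 72 h post infection served as the replication measure.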
Sm TGR block: blocks Schistosoma mansoni thioredoxin glutathione reductase | 360,000 tested, 3% active | Potency, µM (series often up to 114 µM), hits mostly inhibitors | Q962Y6 | purified TGR, DTNB reduction, TNB absorbance 405 nm; note: nearly all actives have a fitted effect of over 60% in size
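Kinetic colorimetric format: TGR-catalysed, NADPH-driven DTNB reduction monitored via TNB absorbance. Enzyme dispensed at 20 nM; compound exposure 15 min at room temperature before reaction start.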
Pf growth 96h: P. falciparum growth inhibition at 96 hours | P. falciparum luciferase reporter growth, 96 h | Potency, µM (series often up to 28.7 µM), actives largely listed as inhibitors | 320,000 tested, 6.9% active
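96 h incubation, 37 C, 5% CO2, of luciferase-reporter P. falciparum-infected RBCs (2% hematocrit, 0.05% parasitemia final) with test compounds; endpoint luminescence.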
Hits are given with their value; – = inactive; ? = inconclusive; · = not tested or not shown. This is a sample that favours compounds with a hit; in the whole collection about 14% have one here. Unless noted, calls come from the whole dose curve; as a rule, active = well fitted curve in the direction sought with a large enough effect; inconclusive = small, poorly fitted or top-dose-only effect, or another doubt; inactive = no such curve, though single readings can be large; an effect the other way counts as inactive or inconclusive.

SMILES	Giardia FBPA inh	Pf growth 48h	HCMV antiviral	Sm TGR block	Pf growth 96h
O=S(=O)(NCCc1csc(-c2cccnc2)n1)c1cccc(F)c1	–	–	–	–	–
Cc1cccc(CCNC(=O)C2CCC(CNS(=O)(=O)c3c(C)cc(C)cc3C)CC2)c1 (centres undefined)	·	·	–	–	·
O=C(c1ccc2ccccc2c1)C1CCCN(S(=O)(=O)c2cccnc2)C1 (centres undefined)	–	?	?	?	–
Cc1ccc(SCCNC(=O)CN(c2ccc3c(c2)OCO3)S(C)(=O)=O)cc1	–	?	–	–	·
CCCC(NCC(=O)Nc1cc(S(=O)(=O)N2CCOCC2)ccc1OC)c1ccccc1 (centres undefined)	·	12µM	–	–	12µM
CC(C)(C)c1ccc(-c2nc3[nH]c(=O)cc(NC(=O)c4ccco4)n3n2)cc1	·	10.4µM	–	–	4.15µM
CNC(=O)CSc1nc2ccccc2c(=O)n1C1CCCCC1	–	–	–	–	?
O=C1OC(c2ccc(Cl)cc2)=C/C1=C/c1cccnc1	–	–	–	–	?
CCN1CCOC(=O)C1CC(=O)Nc1ccc(C(C)=O)cc1 (centres undefined)	·	·	–	22.4µM	·
CSCC[C@H](NC(=O)[C@@H]1CSC2c3ccccc3C(=O)N21)C(=O)N1CCC[C@H]1CO (some centres undefined)	–	–	–	–	–
CCOc1ccc(NCc2nnc(SCC(=O)Nc3cc(C)on3)n2-c2ccc(OC)cc2)cc1	–	13.1µM	·	–	?
CCOc1ccc(Oc2ccc(NC(=O)CSc3nncn3C)cc2)cc1	·	–	–	–	–
CCOC(=O)c1ccc(NC(=O)C2CCN(C(=O)N3CC(C)Oc4ccc(C)cc43)CC2)cc1 (centres undefined)	·	·	–	–	·
O=C(Nc1nnc([C@@H]2C[C@H](O)[C@@H](CO)O2)s1)c1ccccc1Cl	·	·	–	·	·
COC(=O)c1ccc(C(/C=C/[C@@H](C)C(=O)N(C)C)NC(=O)OCc2ccccc2)cc1 (some centres undefined)	–	·	·	·	·
CC(C)(C)c1ccc(NC(=O)COC(=O)C2(C)CC2(Cl)Cl)cc1 (centres undefined)	–	–	–	–	–
O=C(Nc1ccc(C(F)(F)F)cc1)C1CCCN1S(=O)(=O)c1cccc2cccnc12 (centres undefined)	–	?	-75	–	–
O=C(COC(=O)c1ccccc1S(=O)(=O)N1CCCCC1)NCC(F)(F)F	–	–	–	–	13µM
CCOC(=O)Cn1c(=O)n(C2CCCCC2)c2nc(-c3cccc(C)c3)nc(C(N)=O)c21	·	·	–	–	·
CN(C)CCC1(C2=CCCC2)CC/C(=C/c2ccc(Cl)cc2)C1=O (centres undefined)	·	·	-86	·	·
COc1ccc(NCc2nnc(SCC(=O)Nc3nc(-c4ccccc4)cs3)n2-c2ccccc2)cc1	–	–	-82.5	–	–
CCN1CCCC1CNC(=O)c1ccc2c(c1)N(Cc1ccccc1F)C(=O)c1ccccc1S2(=O)=O (centres undefined)	·	9.3µM	–	–	–
Cc1cccc(N=N/C(=C\O)C(=O)c2ccc(Br)cc2)c1	–	–	-77	–	–
Cc1ccc(C)c(N2CCN(C(=O)CSCc3ccccc3Cl)CC2)c1	·	·	?	–	·
O=C(Cc1ccc([N+](=O)[O-])cc1)N1CCCCCC1	–	–	–	–	?
SMILES	Giardia FBPA inh	Pf growth 48h	HCMV antiviral	Sm TGR block	Pf growth 96h
Cc1ccsc1C1Nc2ccc3ncccc3c2C2=C1C(=O)CCC2 (centres undefined)	–	10µM	–	–	4.7µM
O=c1cc(Nc2ccc3c(c2)OCCO3)[nH]c(=O)n1C1CCCCC1	–	2.08µM	–	–	–
Cc1cc(N2CCN(c3ccccc3)CC2)nc(-c2ccccc2)n1	–	–	–	–	?
COc1cc(F)cc(-c2ccc3c(c2)c(-c2cccs2)c(-c2cc(OC)cc(OC)c2)n3C)c1	·	9.3µM	–	–	?
CCCCNc1c(-c2cccc(SC(C)CC)c2)nc2ccc(Cl)cn12 (centres undefined)	·	·	–	·	·
Cc1cc(C(=O)NCc2cccs2)c(C)o1	–	–	–	22.4µM	·
O=C(O)c1ccc(/C=N\Nc2ccc(S(=O)(=O)N3CCOCC3)cc2[N+](=O)[O-])cc1	–	?	–	44.7µM	–
O=C(NC1CC1)C1=C[C@H](C2CCCCC2)C[C@H](OCCCCO)O1	–	–	-63.9	–	–
COc1ccc(CN(CCCN2CCOCC2)C(=O)Nc2cccc(Cl)c2)cc1OC	–	?	–	–	11.7µM
COc1ccccc1NS(=O)(=O)c1cc(NC(=O)C(C)NC(N)=O)ccc1N1CCCC1 (centres undefined)	·	?	–	–	?
CCCCN(CCCC)C(=S)N/N=C/c1c(C)[nH]n(-c2ccccc2)c1=O	?	?	–	–	–
O=C(NCC(c1cccs1)S(=O)(=O)c1cccs1)c1ccc(F)c(F)c1 (centres undefined)	·	·	–	?	·
O=C(NCc1ccco1)c1ccccc1O	–	–	–	–	10µM
CCOc1ccc(Cn2nnc(C(=O)NCCc3ccc(Cl)cc3)c2N)cc1	–	·	–	–	5.2µM
CCOC(=O)CN(c1ccccn1)S(=O)(=O)c1ccccc1	–	–	–	–	–
CCOCc1cn(CC(=O)c2ccc([N+](=O)[O-])cc2)c(C)nc1=N	–	1µM	–	–	·
Cc1ccc(NS(=O)(=O)c2ccc(-c3cc(C)no3)cc2)c(C)c1	·	·	-65	–	·
O=C(O)C1(c2ccccc2)CCN(S(=O)(=O)c2ccc(Br)cc2)CC1	–	–	?	89µM	?
CCOC(=O)c1sc(NC(=O)c2cc3nc(-c4ccccc4)cc(C(F)(F)F)n3n2)c(C(=O)OCC)c1C	·	·	–	–	·
CC(=O)Nc1ccc(-c2csc(Nc3ccc(Cl)cn3)n2)cc1	–	–	-61.1	–	–
O=S(=O)(NN=C1CCCCCC1)c1ccccc1	·	–	–	–	–
CCC(=O)N1CCN(c2ccc(NC(=O)COc3ccccc3Cl)cc2)CC1	–	·	?	–	5.86µM
COc1ccccc1NC(=O)C1CCN(C(=O)NCc2ccccc2)CC1	–	–	–	–	–
O=C(c1ccc(N2CCN(C(=O)c3ccccc3Br)CC2)cc1)c1cccc(F)c1	·	?	?	–	9.28µM
CN(C(=O)C=Cc1ccccc1)c1ccccc1	·	·	-100.5	·	·
CC1CCCN(c2nc3nonc3nc2N2CCCC(C)C2)C1 (centres undefined)	–	10.4µM	–	–	–
CC1(O)C(c2ccccc2)=Nc2ccccc21 (centres undefined)	·	·	–	·	·
CC(C)N1CCc2c(sc(NC(=O)c3cc4cc([N+](=O)[O-])ccc4s3)c2C(N)=O)C1	–	–	-94.7	–	?
CN(CC(=O)Nc1ccc(F)cc1)C(=O)CN1C(=O)NC2(CCCC2)C1=O	·	–	–	–	–
